Source: PubChem
MITF inhib – blocks MITF activity | TRPM1 promoter luciferase, luminescence, 24 h | actives 0.28% (n = 37,000) | inhibition, % (no concentration beside the values); in the data active = inhibition above about 85%;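 also: human melanocyte line stably carrying TRPM1 promoter luciferase reporter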
Shh pathway inh – blocks Sonic Hedgehog signaling; inhibition, % (no concentration beside the values); Shh-LIGHT2 Gli-luciferase reporter, 30 h; actives 2.1% (n = 22,000);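 active = mean inhibition across valid replicates above about 65%, limit read from the data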;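 also: pathway switched on by Shh-conditioned medium diluted 1 in 25 in low serum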
YB-1 expr inh – YB-1 expression inhibition; delta delta Cp (YB-1 minus CDIP) (no concentration beside the values); U2OS, qRT-PCR YB-1 vs CDIP delta delta Cp, 16 h; active compounds read high; zero = DMSO, each unit about twofold; actives 0.37% (n = 30,000);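 active = delta delta Cp rounded down to an integer at or above 3, about 3 SD of DMSO wells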;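 also: higher means less YB-1 transcript or more CDIP transcript relative to DMSO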
Starred values were filed as active, the others as inactive; u = inconclusive; x = not tested or not shown. The sample as a whole holds a higher share of hits than the screen did.

SMILES | MITF inhib | Shh pathway inh | YB-1 expr inh
N#C/C(=C\c1ccsc1)S(=O)(=O)c1ccc(C(F)(F)F)cn1 | 11.6 | -35.0 | -0.352
C[C@@H]1O[C@@H](O[C@H]2[C@H](O[C@H]3[C@H](O)[C@@H](C(=O)O)O[C@@H](O[C@H]4CC[C@@]5(C)C(CC[C@]6(C)C5CC[C@]57OC[C@@]8(CCC(C)(C)CC85)[C@H](O)C[C@]76C)C4(C)C)[C@@H]3O[C@@H]3O[C@H](CO)[C@@H](O[C@@H]4OC[C@@H](O)[C@H](O)[C@H]4O)[C@H](O)[C@H]3O)O[C@H](CO)[C@H](O)[C@@H]2O)[C@H](O)[C@H](O)[C@H]1O (stereo not given in full) | -15.2 | 42.3 | -0.0394
CCOC(=O)c1nn(-c2ccccc2)c(C#N)c1NC(=O)c1nn(CC)cc1Br | -12.3 | 65.8* | -0.267
CC1(C)Cc2c(sc3ncn4nc(-c5ccccc5)nc4c23)C(C)(C)N1 | 18.3 | -12.5 | -0.561
C[C@@H]1O[C@@H](O[C@H]2[C@H](O[C@H]3[C@H](O[C@H]4CC[C@@]5(C)C(CC[C@]6(C)C5CC=C5[C@@H]7CC(C)(C)C[C@@H](O)[C@]7(C)CC[C@]56C)[C@@]4(C)CO)O[C@H](C(=O)O)[C@@H](O)[C@@H]3O)OC[C@H](O)[C@@H]2O)[C@H](O)[C@H](O)[C@H]1O (stereo not given in full) | -7.4 | 22.9 | 1.55
CC(C)n1cnc2c(Nc3cccc(Cl)c3)nc(NCCO)nc21 | 11.0 | 75.4* | -0.0698
Cc1ccc(S(=O)(=O)N(C)C[C@H]2Oc3c(NC(=O)Nc4ccccc4)cccc3C(=O)N([C@H](C)CO)C[C@H]2C)cc1 | -10.4 | 31.6 | -0.659
C=C1C(=O)OC2CC1C(OC(C)=O)C/C(C)=C\CC/C(C)=C\CC[C@]2(C)O (stereo not given in full) | u | 87.5* | 0.0325
C[C@@H]1CCCCO[C@@H](CN(C)C(=O)CCC(F)(F)F)[C@@H](C)CN([C@H](C)CO)C(=O)c2cc(NC(=O)CCCN(C)C)ccc2O1 | 3.9 | -21.6 | 0.0363
C[C@@H]1CN([C@@H](C)CO)C(=O)c2cccc(NC(=O)Nc3ccccc3)c2O[C@@H]1CN(C)S(=O)(=O)c1ccc(F)cc1 | 20.8 | -35.7 | -0.335
CCc1cccc(C(C)C)c1NC(=O)Nc1ccccc1 | -49.0 | -11.4 | 0.0798
Cc1cc(C)cc(Sc2ccc3nnc(-c4ccccc4)n3n2)c1 | 54.6 | 67.2* | 0.0364
C[C@H](CO)N1C[C@H](C)[C@H](CN(C)S(=O)(=O)c2ccccc2)Oc2c(NC(=O)c3cnccn3)cccc2C1=O | -31.4 | 24.8 | 0.169
CCOC(=O)c1cnc2c(c(C3CC3)nn2C)c1N1CCOCC1 | 0.0 | x | -0.0461
CC(=O)OC1C(C)OC(OC2C(CO)OC(OC(=O)[C@]34CCC(C)(C)CC3C3=CCC5[C@@]6(C)CC[C@H](OC7OC(CO)C(OC8OC(CO)C(OC9OCC(O)C(O)C9O)C(O)C8O)C(O)C7O)[C@@](C)(CO)C6CC[C@@]5(C)[C@]3(C)CC4)C(OC3OC(C)C(O)C(O)C3O)C2O)C(O)C1O (stereo not given in full) | x | 3.5 | 1.42
C[C@H](CO)N1C[C@H](C)[C@H](CN(C)C(=O)Nc2ccccc2)Oc2c(NC(=O)Nc3ccc(F)cc3)cccc2C1=O | 16.7 | -32.0 | 3.05*
COc1ccc(NC(=O)Nc2cccc3c2O[C@@H](CN(C)S(=O)(=O)c2ccc(C)cc2)[C@@H](C)CN([C@H](C)CO)C3=O)cc1 | -19.3 | 93.6* | 0.44
Nc1ccccc1CC(c1c[nH]c2ccccc12)c1c[nH]c2ccccc12 | 11.7 | x | -0.638
CSc1cccc(NC(=O)c2cc3c(ccc4ccccc43)o2)c1 | -19.5 | -102.4 | -0.0998
CC(C)S(=O)(=O)N[C@@H]1CCCN(Cc2ccc(OCCO)cc2)C1 | x | x | 0.431
C[C@H](CO)N1C[C@H](C)[C@H](CN(C)C(=O)Nc2ccc(F)cc2)Oc2c(NC(=O)Nc3ccccc3)cccc2C1=O | 3.1 | -49.4 | -0.389
C[C@H](CO)N1C[C@H](C)[C@H](CN(C)Cc2ccc(Cl)c(Cl)c2)Oc2ccc(NS(=O)(=O)c3cn(C)cn3)cc2CC1=O | 0.4 | 29.0 | 13*
CC[C@H](CO)Nc1nc(NCc2ccccc2)c2ncn(C(C)C)c2n1 | 41.9 | 51.7 | -0.161
C/C=C(/C)C(=O)O[C@H]1[C@H](OC(=O)/C=C/c2ccccc2)[C@@]23C(CC1(C)C)[C@]1(CCC4[C@@]5(C)CC[C@H](O[C@@H]6O[C@H](C(=O)O)[C@@H](O)[C@H](O[C@@H]7O[C@H](CO)[C@H](O)[C@H](O)[C@H]7O[C@@H]7O[C@@H](C)[C@H](O)[C@@H](O)[C@H]7O[C@@H]7OC[C@](O)(CO)[C@H]7O)[C@H]6O[C@@H]6O[C@H](CO)[C@H](O)[C@H](O)[C@H]6O)C(C)(C)C5CC[C@@]4(C)[C@]1(C)C[C@H]2O)O[C@H]3O (stereo not given in full) | 90.4* | 87.8* | -0.428
C[C@H]1CN([C@@H](C)CO)C(=O)c2cccc(NC(=O)C3CC3)c2O[C@H]1CN(C)S(=O)(=O)c1ccc(F)cc1 | 5.0 | 2.2 | -0.136
SMILES | MITF inhib | Shh pathway inh | YB-1 expr inh
O=S(=O)(c1cccc2cccnc12)N1CCN(Cc2cccc(OCCO)c2)CC1 | x | x | -0.265
C[C@@H]1CN([C@@H](C)CO)C(=O)c2cc(NC(=O)c3ccncc3)ccc2O[C@@H]1CN(C)Cc1ccc(Oc2ccccc2)cc1 | -5.1 | 84.3* | -0.326
CNC(=O)CCC(=O)Nc1ccc(C(=O)OC)cc1 | -0.1 | x | x
Cc1cc(C)c(CN(C)C)c(O)c1 | -16.7 | -0.1 | -0.0689
CCOC(=O)c1cnc2c(c(C)nn2C)c1Sc1nnc(SC)s1 | 19.4 | 83.8* | 0.779
O=C1NCN(c2ccccc2)C12CCN(CCCC(c1ccc(F)cc1)c1ccc(F)cc1)CC2 | -1.8 | 83.6* | -0.449
Cc1ccc(Cc2nn3c(C(=O)c4cccs4)nn(-c4ccc(Cl)cc4)c3nc2=O)cc1 | 22.7 | 67.1* | -0.0839
C[C@@H]1O[C@@H](O[C@H]2[C@H](O[C@H]3CC[C@@]4(C)C(CC[C@]5(C)C4CC=C4C6CC(C)(C)CC[C@]6(C(=O)O)CC[C@]45C)[C@]3(C)CO)OC[C@H](O)[C@@H]2O)[C@H](O)[C@H](O)[C@H]1O (stereo not given in full) | 26.0 | 73.7* | -1.21
Cc1oc2c(c1C(=O)NC1CCCC1)C(=O)c1ccccc1C2=O | 69.7 | 59.3 | 0.762
O=C(CSCc1cccc2ccccc12)Nc1ccc(C(F)(F)F)cc1 | 24.3 | 20.3 | -0.0796
C[C@H]1CN([C@@H](C)CO)C(=O)c2cccc(NC(=O)NC3CCCCC3)c2O[C@@H]1CN(C)S(=O)(=O)c1ccc(Cl)cc1 | 4.4 | 29.7 | -0.07
CCOC(=O)c1nnn2c1nc(Sc1nc3ccccc3o1)c1ccccc12 | 15.8 | -0.7 | -0.171
O=C(C1c2ccccc2Oc2ccccc21)N1CCCc2ccccc21 | 0.9 | 45.8 | -0.00651
CC(=O)OCC1(C)CC2[C@]3(CO[C@@]24CCC2[C@@]5(C)CC[C@H](O[C@@H]6OC[C@@H](O)[C@H](O)[C@H]6O)[C@@](C)(CO)C5CC[C@@]2(C)[C@]4(C)C[C@H]3O)[C@@H](O)C1 (stereo not given in full) | 6.7 | 76.0* | -0.495
COc1ccccc1NC(=O)C1C=C2C=CC=CC2OC1=Nc1ccccc1F (stereo not given) | 17.7 | 10.9 | -0.696
O=S(=O)(c1ccc(Cl)cc1)N1CCc2ccccc21 | 48.2 | 80.9* | -0.239
C[C@@H]1CN([C@H](C)CO)C(=O)c2cccc(NC(=O)Nc3ccc(F)cc3)c2O[C@@H]1CN(C)S(=O)(=O)c1ccc(F)cc1 | -3.6 | 17.2 | -0.137
C[C@@H]1O[C@@H](O[C@H]2[C@H](O)[C@@H](O[C@@H]3O[C@H](CO)[C@@H](O)[C@H](O[C@@H]4O[C@H](CO)[C@@H](O)[C@H](O)[C@H]4O)[C@H]3O)[C@H](O[C@H]3CC[C@@]4(C)C(=CC[C@@H]5C4CC[C@@]4(C)C5C[C@@H]5O[C@]6(CC[C@@](C)(CO[C@@H]7O[C@H](CO)[C@@H](O)[C@H](O)[C@H]7O)O6)[C@@H](C)[C@@H]54)C3)O[C@@H]2CO)[C@H](O)[C@H](O)[C@H]1O (stereo not given in full) | 6.0 | 69.6* | 0.758
C[C@H]1CC[C@@H]2[C@@H](C(=O)c3c(O)c([C@]4(O)CC[C@@H](O)[C@H]5O[C@H]54)cn(O)c3=O)[C@@H](C)C=C[C@H]2C1 | 66.6 | 93.9* | 1.69
CC(Oc1ccccc1-c1ccccc1)c1n[nH]c(=S)n1-c1ccccc1 (stereo not given) | 11.2 | 69.4* | 0.137
S=C(NC1CCCCC1)Sc1ccc(Cl)cc1 | 10.0 | 35.5 | -1.02
CCc1ccc(Nc2nc3ccccc3nc2NS(=O)(=O)c2ccc(C)cc2)cc1 | -9.4 | 42.8 | 0.0498
COc1ccc(-n2c(SCC(N)=O)nnc2-c2cccnc2)cc1 | -5.6 | x | x
CC(=O)NC(c1ccccc1)c1ccccc1 | -6.4 | -38.2 | -0.616
CC(=O)O[C@@H]1CC2C(C)(C)C(=O)C=C[C@]2(C)C2CC[C@@]3(C)[C@H](c4ccoc4)OC(=O)[C@H]4O[C@]43[C@@]21C (stereo not given in full) | 12.1 | 54.2 | -0.286
SMILES | MITF inhib | Shh pathway inh | YB-1 expr inh
Cc1ccc(NC(=S)C(C#N)C(N)=O)cc1Cl (stereo not given) | -6.9 | 39.5 | -0.704
C[C@H](CO)N1C[C@H](C)[C@@H](CN(C)C(=O)Nc2cccc3ccccc23)Oc2c(NC(=O)Nc3ccc(F)cc3)cccc2C1=O | 0.0 | 79.8* | -0.429
COc1ccc(NC(=O)Nc2cccc3c2O[C@H](CN(C)S(=O)(=O)c2ccc(C)cc2)[C@H](C)CN([C@H](C)CO)C3=O)cc1 | -29.4 | 14.8 | 0.342
CC(=O)N[C@H]1[C@H](O[C@H]2CC[C@@]3(C)C(CC[C@]4(C)C3CC=C3[C@@H]5CC(C)(C)CC[C@]5(C(=O)O)CC[C@]34C)C2(C)C)O[C@H](CO[C@@H]2OC[C@H](O)[C@H](O)[C@H]2O[C@@H]2OC[C@H](O)[C@H](O)[C@H]2O)[C@@H](O)[C@@H]1O (stereo not given in full) | 19.3 | 108.6* | -1.29
O=C1c2ccccc2C(=O)N1[C@H]1CCN(Cc2ccc(OCCO)cc2)C1 | x | x | -0.299
COC(=O)c1c(C)cc2c(c(C)c1=O)OC1(C2)C(C)CCC2C(C)(C)OC(=O)C=CC21C (stereo not given) | 43.9 | -51.1 | -0.389
